Hits are enriched below; roughly 0.92% of the tested compounds scored in any of these assays.
AGP1-GFP MLPCN – yeast TOR pathway AGP1-GFP modulation; 320,000 tested, 0.02% active; S. cerevisiae AGP1-GFP multiplex flow cytometry, 3 h; GFP as percent of DMSO wells; GFP response vs DMSO, % at 10 µM;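 active = GFP response relative to DMSO above a set limit, near screen average plus 3 SD, cut at about 150% in these data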;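 note: median GFP channel fluorescence of the gated AGP1 strain per well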
CIT2-GFP yeast – yeast TOR pathway CIT2-GFP modulation; S. cerevisiae CIT2-GFP strain, flow cytometry, 3 h; 100 means same as DMSO wells; GFP response vs DMSO, % at 10 µM; 320,000 tested, 0.065% active; AID 2029;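 active = GFP response relative to DMSO above a set limit, near the screen mean plus 3 SD, cut at about 150% in these data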;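 note: ratio of well median GFP fluorescence to mean of DMSO wells on the plate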
MEP2 TOR yeast – modulators of TOR pathway MEP2-GFP in S. cerevisiae. S. cerevisiae MEP2-GFP strain, flow cytometry GFP, 3 h; 100% = DMSO control level. GFP response vs DMSO, % at 10 µM. 330,000 tested, 0.51% active. AID 2016;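 active = GFP response versus DMSO above a set limit, roughly screen mean plus 3 SD, cut at about 180% in these data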;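 note: median GFP fluorescence of the barcode-gated MEP2-GFP cells per well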
LAP4 TOR yeast – alters LAP4-GFP fluorescence in TOR pathway yeast screen; 320,000 tested, 0.34% active; GFP response vs DMSO, % at 10 µM; S. cerevisiae LAP4-GFP multiplex, flow cytometry GFP, 3 h; median GFP as percent of DMSO wells;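 active = GFP response vs DMSO above a set limit, about the screen mean plus 3 SD, cut at about 150% in these data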
RPL19A-GFP yeast – modulators of TOR pathway RPL19A-GFP in S. cerevisiae; 330,000 tested, 0.3% active; AID 2025; percent response vs DMSO, % at 10 µM; S. cerevisiae RPL19A-GFP strain, flow cytometry, 3 h; active compounds read low;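 active = percent response vs DMSO below 50%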;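 note: median channel GFP fluorescence of the barcoded RPL19A-GFP strain; ratio of sample median GFP to plate DMSO average so 100% = DMSO; lower means less RPL19A-GFP as with rapamycin TOR inhibition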
LAP4-GFP pick2 – reconfirmed LAP4-GFP TOR pathway modulator in yeast; AID 2621; 590 tested, 20% active; S. cerevisiae LAP4-GFP strain, flow cytometry GFP, 3 h; shares compounds with LAP4 TOR yeast; GFP response vs DMSO, % at 10 µM;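 active = GFP signal as percent of the solvent control above about 150%, meaning raised reporter expression, limit read from the data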;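 note: ratio of well median GFP fluorescence to plate DMSO mean so 100% = DMSO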
MEP2-GFP pick2 – yeast MEP2-GFP modulation, second cherry pick; shares compounds with LAP4 TOR yeast; 590 tested, 10% active; GFP response vs DMSO, % at 10 µM; S. cerevisiae MEP2-GFP strain, flow cytometry GFP, 3 h;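 active = GFP signal above 150% of the solvent control wells, that is a rise of more than half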;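 note: median channel GFP fluorescence of all gated yeast cells per well; ratio of median GFP to plate DMSO average so 100% = DMSO level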
RPL19A GFP CP2 – reconfirmed modulator of RPL19A-GFP TOR reporter in yeast; shares compounds with LAP4 TOR yeast; S. cerevisiae RPL19A-GFP strain, flow cytometry GFP, 3 h; active compounds read low; 100% means same as DMSO wells; GFP response vs DMSO, % at 10 µM; 590 tested, 3% active;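 active = under 65% GFP response relative to DMSO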;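 note: median GFP channel fluorescence per well over the all cells gate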
CIT2-GFP pick2 – reconfirmed modulator of CIT2-GFP TOR reporter in yeast; shares compounds with LAP4 TOR yeast; S. cerevisiae CIT2-GFP strain, flow cytometry GFP, 3 h; DMSO control wells read 100%; GFP response vs DMSO, % at 10 µM; 590 tested, 8% active; AID 2624;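 active = GFP response vs DMSO above about 150%, limit read from the data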;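 note: median green fluorescence per well over all gated yeast cells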
AGP1 GFP CP2 – yeast AGP1-GFP TOR reporter modulation, second cherry pick; shares compounds with LAP4 TOR yeast; S. cerevisiae AGP1-GFP strain, flow cytometry GFP, 3 h; percent response vs DMSO, % at 10 µM; 590 tested, under 10 active; AID 2643;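 active = over 150 percent of DMSO response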;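 note: median GFP channel fluorescence over all cells without mother daughter split; sample median GFP divided by mean DMSO control so 100% equals DMSO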
s288c autofluor – compound is autofluorescent in yeast s288c cells. shares compounds with LAP4 TOR yeast. AID 2757. 610 tested, under 10 active. S. cerevisiae s288c, 520 nm autofluorescence, flow cytometry, 3 h; active compounds read high; zero means same as solvent-only cells. fluorescence change (kMESF span) at 33 µM;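 active = fluorescence span over the dose series, or activity score, above about 33, limit read from the data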
s288c autofl DR – yeast s288c autofluorescence artifact in dose response. shares compounds with LAP4 TOR yeast. S. cerevisiae s288c parental, compound autofluorescence, flow cytometry, 3 h. fluorescence change (span) at 33 µM. 110 tested, under 10 active;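 active = fluorescence change span, or the activity score built from it, above 25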
TORC1 bypass – compounds blocking wildtype yeast growth but not TORC1 bypass cells; S. cerevisiae BY4741 spot growth rating, 48-72 h; active compounds read low; shares compounds with LAP4 TOR yeast; growth rating (0-3) at 30 µM; 120 tested, under 10 active;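 active = growth rating at most 1 for wild type yeast while the TORC1 bypass strain still grows fully, rated 3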
* marks the source's active call; other numbers are inactive results; x = not tested or not shown; + = active, no number; [ ] = another dose, or the depositor's remark.

SMILES	AGP1-GFP MLPCN	CIT2-GFP yeast	MEP2 TOR yeast	LAP4 TOR yeast	RPL19A-GFP yeast	LAP4-GFP pick2	MEP2-GFP pick2	RPL19A GFP CP2	CIT2-GFP pick2	AGP1 GFP CP2	s288c autofluor	others
CCCN(CCC)c1nc(C#N)nc(N(CCC)CCC)n1	75	87	131	90	51	103	102	99	107	102	x
Cc1cc(C(=O)COC(=O)c2ccc[nH]c2=O)c(C)n1-c1ccccc1F	41	84	116	138	55	155*	131	93	106	78	2.4	s288c autofl DR=1.2;TORC1 bypass=3
CCOC(=O)c1ccc(Nc2ncnc3c2cnn3C)cc1	104	96	106	112	98	x	x	x	x	x	x
O=C1CN(C(=O)C2CCC(=O)N(CCc3ccc(Cl)cc3)C2)CCN1 (stereo unspecified)	93	x	101	81	107	x	x	x	x	x	x
CC(COc1ccc(/C=C/c2ccccc2)cc1)[N+](C)(C)C (stereo unspecified)	90	108	91	142	101	x	x	x	x	x	x
COCc1nc(-c2cc(OC)c(OC)c(OC)c2)no1	23	99	793*	109	25*	104	105	101	98	100	x
C=CCN1C(=O)/C(=C/c2ccc(-c3ccc(F)cc3)o2)SC1=S	83	96	99	163*	102	169*	131	99	111	102	1.2
O=C1/C(=C/C=C/c2ccccc2)Oc2c1ccc(O)c2CN1CCN(CCO)CC1	97	94	99	103	97	x	x	x	x	x	x
CC(C)(C)n1nc(-c2ccc(F)cc2)c2c(N)ncnc21	92	51	105	178*	48*	137	136	48*	61	86	-0.4	s288c autofl DR=0.29;TORC1 bypass=3
Cc1ccc2[nH]cc(/C=C/c3cc[n+](C)cc3)c2c1	105	147	217*	151*	115	x	x	x	x	x	5.4
CCOC(=O)C(C(=O)OCC)C(C(=O)OCC)N1CCOCC1 (stereo unspecified)	68	75	88	180*	65	x	x	x	x	x	1.3
COc1ccccc1Nc1nn2c(=O)c3ccc(C(=O)N4CCCC(C)C4)cc3nc2s1 (stereo unspecified)	111	107	108	103	103	x	x	x	x	x	x
CC(C)(C)C1CCC(=NNC(=O)C(=O)NCc2ccco2)CC1 (stereo unspecified)	83	84	115	88	60	96	98	99	105	100	x
CCN(CC(=O)NCc1ccncc1)S(=O)(=O)c1ccccc1	97	101	94	96	98	x	x	x	x	x	x
O=C(c1ccc([N+](=O)[O-])o1)N1CCN(c2nc3c(F)cc(F)cc3s2)CC1	79	131	146	167*	60	x	x	x	x	x	9.5
CC(C)NC(=O)COc1ccc(OCc2ccccc2)cc1	96	107	101	106	101	x	x	x	x	x	x
Cc1ccc(/C(N)=N/OC(=O)c2ccc(F)cc2)cc1	58	170*	97	142	96	x	x	x	x	x	0.3
Cc1cc(Nc2cccc(F)c2)nc(NCc2ccccc2)n1	92	90	100	83	108	x	x	x	x	x	x
CCCCC[C@H]1CN(CCCC)C(=O)[C@@H]1CC(=O)NCc1ccc(OC)cc1	74	66	89	106	91	x	x	x	x	x	x
COc1cccc(Nc2nc(N)c([N+](=O)[O-])c(Nc3cccc(F)c3)n2)c1	x	x	x	x	x	x	x	x	x	x	x	s288c autofl DR=0.16;TORC1 bypass=3
Cc1ccc(C(=O)NNC(=S)NC(=O)c2ccco2)cc1	107	78	120	237*	92	x	x	x	x	x	1.9
COc1ccc(C(=O)NNC(=S)NC(=O)/C=C/c2cccs2)cc1	133	101	109	186*	98	x	x	x	x	x	0.82	s288c autofl DR=0.21;TORC1 bypass=3
COc1ccccc1C(=O)NNC(=S)NC(=O)c1cccs1	126	122	108	186*	125	x	x	x	x	x	0.2
CC(C)[C@H](NS(=O)(=O)c1ccccc1F)C(=O)OCC(=O)Nc1cccc(S(N)(=O)=O)c1	100	101	96	95	97	x	x	x	x	x	x
O=C(OCC(=O)N1CCN(C(=O)c2ccco2)CC1)c1cc(-c2ccc(Cl)c(Cl)c2Cl)nc2ccccc12	114	99	118	122	80	x	x	x	x	x	-0.3
SMILES	AGP1-GFP MLPCN	CIT2-GFP yeast	MEP2 TOR yeast	LAP4 TOR yeast	RPL19A-GFP yeast	LAP4-GFP pick2	MEP2-GFP pick2	RPL19A GFP CP2	CIT2-GFP pick2	AGP1 GFP CP2	s288c autofluor	others
COc1ccc(N=N/C(=C\O)C(=O)c2cccs2)cc1	78	74	93	109	96	x	x	x	x	x	x
CN(C)c1ccc(N=Cc2nc(-c3ccccc3)oc2OC(=O)c2ccccc2)cc1	98	108	105	98	102	x	x	x	x	x	0.61
Cc1[nH][nH]c(=O)c1C(c1ccc(-c2ccc(Cl)c(Cl)c2)o1)c1c(C)[nH][nH]c1=O	85	102	96	217*	94	x	x	x	x	x	-1.4
O=C(CS(=O)c1ccccc1[N+](=O)[O-])Oc1ccc(Br)cc1 (stereo unspecified)	100	92	92	170*	91	x	x	x	x	x	0.71
CN(C)C(CNC(=O)c1ccc(S(=O)(=O)Nc2ccccc2F)cc1)c1ccco1 (stereo unspecified)	98	88	100	105	97	x	x	x	x	x	x
CC1CCCC(NC(=O)CN(C)CC(=O)Nc2cccc(F)c2)C1C (stereo unspecified)	134	127	155	172*	80	99	100	100	97	99	x
Cc1ccc(NS(=O)(=O)c2cccc(C(=O)O)c2)cc1S(=O)(=O)N1CCOCC1	94	101	104	88	97	x	x	x	x	x	x
COc1cc(N2C(=O)C=CC2=O)c(OC)cc1Cl	68	60	96	260*	73	x	x	x	x	x	1.8
Cc1ccc(N2CC(NC(=O)C(=O)c3c[nH]c4ccccc34)CC2=O)cc1C (stereo unspecified)	100	89	101	99	99	x	x	x	x	x	x

Compound activity as filed in PubChem.
